Measurements as given in PubChem BioAssay (EPA / NIEHS).
Inconclusive results are not listed. Calls of active or inactive are those of the source. Rule for the calls: active = hit-call score of the fitted dose curve at least 0.9, where 1 is the maximum; inconclusive = response in the unintended direction; inactive = score below 0.9.

read-out: Cytochrome P450 3A4 (Homo sapiens) (UniProt P08684); test: CLD_CYP3A4_48hr: CellzDirect (CLD) Gene Expression Assay for xenobiotic metabolism (CYP3A4) at 48 hours (AID 2283698)
Outline: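 Primary human hepatocytes from two donor preparations dosed daily for two days with multiple chemical concentrations, 0.2% DMSO vehicle. CYP3A4 mRNA at 48 h by quantitative nuclease protection assay, chemiluminescence, positive fit versus DMSO; cytotoxicity flagged morphologically.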

Chain of Cytochrome P450 3A4 (Homo sapiens) (P08684 whole entry, looked up): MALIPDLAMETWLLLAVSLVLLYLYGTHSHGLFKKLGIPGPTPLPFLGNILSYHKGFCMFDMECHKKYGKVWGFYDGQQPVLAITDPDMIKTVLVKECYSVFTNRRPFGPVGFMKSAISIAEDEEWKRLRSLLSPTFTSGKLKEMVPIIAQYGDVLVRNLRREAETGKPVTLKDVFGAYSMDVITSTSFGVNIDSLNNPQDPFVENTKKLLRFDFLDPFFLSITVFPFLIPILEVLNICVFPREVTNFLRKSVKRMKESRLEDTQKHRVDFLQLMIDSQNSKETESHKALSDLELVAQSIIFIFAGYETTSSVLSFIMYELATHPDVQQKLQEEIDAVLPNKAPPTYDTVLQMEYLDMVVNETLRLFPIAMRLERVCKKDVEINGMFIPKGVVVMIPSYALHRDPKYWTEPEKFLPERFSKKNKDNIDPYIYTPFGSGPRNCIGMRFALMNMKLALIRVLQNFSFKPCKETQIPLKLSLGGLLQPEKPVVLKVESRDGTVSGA

| Compound | AC50 | outcome |
| --- | --- | --- |
| CCOP(=S)(OCC)OC(Cl)C(Cl)(Cl)Cl (stereo unspecified) | 9.51 µM (active) | – |
| CCOP(=S)(OCC)SCCSCC | 20 µM (active) | – |
| CC[C@H](C)[C@H]1O[C@]2(C=C[C@@H]1C)C[C@@H]1C[C@@H](C/C=C(\C)[C@@H](O[C@H]3C[C@H](OC)[C@@H](O[C@H]4C[C@H](OC)[C@@H](NC)[C@H](C)O4)[C@H](C)O3)[C@@H](C)/C=C/C=C3\CO[C@@H]4[C@H](O)C(C)=C[C@@H](C(=O)O1)[C@]34O)O2 | – | inactive |
| Cc1nn(-c2cc(NS(C)(=O)=O)c(Cl)cc2Cl)c(=O)n1C(F)F | 2.46 µM (active) | – |
| CCCOCC(=Nc1ccc(Cl)cc1C(F)(F)F)n1ccnc1 | 1.89 µM (active) | – |
| C[Si](Cn1cncn1)(c1ccc(F)cc1)c1ccc(F)cc1 | 0.536 µM (active) | – |
| Cc1ccn2nc(S(=O)(=O)Nc3c(F)cccc3F)nc2n1 | 3.97 µM (active) | – |
| CCOC(=O)CC(SP(=O)(OC)OC)C(=O)OCC (stereo unspecified) | 20 µM (active) | – |
| FC(F)C(F)(F)OCC(Cn1cncn1)c1ccc(Cl)cc1Cl (stereo unspecified) | 1.89 µM (active) | – |
| COc1ccc(C(=CC(=O)N2CCOCC2)c2ccc(Cl)cc2)cc1OC | 1.9 µM (active) | – |
| CCOP(=O)(SC(C)CC)N1CCSC1=O (stereo unspecified) | 5.18 µM (active) | – |
| CON=C(C(=O)OC)c1ccccc1CON=C(C)c1cccc(C(F)(F)F)c1 | 13.1 µM (active) | – |
| N#CSCSC#N | – | inactive |
| CSC1=N[C@@](C)(c2ccccc2)C(=O)N1Nc1ccccc1 | – | inactive |
| CCOP(=S)(Oc1cnc(C(C)(C)C)nc1)OC(C)C (stereo unspecified) | 0.383 µM (active) | – |
| CCOP(=O)(OCC)Oc1cc(C)nc(C(C)C)n1 | 20 µM (active) | – |

| Compound | AC50 | outcome |
| --- | --- | --- |
| CC(=NC#N)N(C)Cc1ccc(Cl)nc1 | – | inactive |
| CCCCSP(=O)(SCCCC)SCCCC | 20 µM (active) | – |
| CNC(=O)ON=C(C)SC | – | inactive |
| COc1cc(OC)nc(Sc2cccc(Cl)c2C(=O)O)n1 | 35.2 µM (active) | – |
| CC(C)N(C(=O)SCC(Cl)=C(Cl)Cl)C(C)C | 3.07 µM (active) | – |
| C#CC(C)(C)NC(=O)c1cc(Cl)cc(Cl)c1 | – | inactive |
| Nc1c(Cl)cc([N+](=O)[O-])cc1Cl | – | inactive |
| CN(C)NC(=O)CCC(=O)O | – | inactive |
| CCc1cccc(CC)c1N(COC)C(=O)CCl | – | inactive |
| COc1cccc(C(=O)NN(C(=O)c2cc(C)cc(C)c2)C(C)(C)C)c1C | 1.42 µM (active) | – |
| CCCSP(=O)(OCC)Oc1ccc(Br)cc1Cl (stereo unspecified) | 7.57 µM (active) | – |
| CC(C)=CC1C(C(=O)OCN2C(=O)C3=C(CCCC3)C2=O)C1(C)C (stereo unspecified) | 0.152 µM (active) | – |
| CN(C)C(=O)Nc1cccc(C(F)(F)F)c1 | 20 µM (active) | – |
| C#CCC1=C(C)C(OC(=O)C2C(C=C(C)C)C2(C)C)CC1=O (stereo unspecified) | 14.1 µM (active) | – |
| CC(COc1ccc(Oc2ccccc2)cc1)Oc1ccccn1 (stereo unspecified) | 3.97 µM (active) | – |
